What all share (design): scale not given: direction of the effect not stated beside the values
For experiment [1], the target named is Protein translocase subunit SecA (Escherichia coli (strain K12)) (UniProt P10408). The experiment can be described thus: Assay to Identify E. coli SecA ATPase Inhibitors. It is filed as functional. To be noted: 30 µM.
The target of experiment [2] is T1, Ubiquitin-activating enzyme e1, putative (Leishmania donovani (strain BPK282A1)) (UniProt E9BSI1).
T1 sequence (whole entry): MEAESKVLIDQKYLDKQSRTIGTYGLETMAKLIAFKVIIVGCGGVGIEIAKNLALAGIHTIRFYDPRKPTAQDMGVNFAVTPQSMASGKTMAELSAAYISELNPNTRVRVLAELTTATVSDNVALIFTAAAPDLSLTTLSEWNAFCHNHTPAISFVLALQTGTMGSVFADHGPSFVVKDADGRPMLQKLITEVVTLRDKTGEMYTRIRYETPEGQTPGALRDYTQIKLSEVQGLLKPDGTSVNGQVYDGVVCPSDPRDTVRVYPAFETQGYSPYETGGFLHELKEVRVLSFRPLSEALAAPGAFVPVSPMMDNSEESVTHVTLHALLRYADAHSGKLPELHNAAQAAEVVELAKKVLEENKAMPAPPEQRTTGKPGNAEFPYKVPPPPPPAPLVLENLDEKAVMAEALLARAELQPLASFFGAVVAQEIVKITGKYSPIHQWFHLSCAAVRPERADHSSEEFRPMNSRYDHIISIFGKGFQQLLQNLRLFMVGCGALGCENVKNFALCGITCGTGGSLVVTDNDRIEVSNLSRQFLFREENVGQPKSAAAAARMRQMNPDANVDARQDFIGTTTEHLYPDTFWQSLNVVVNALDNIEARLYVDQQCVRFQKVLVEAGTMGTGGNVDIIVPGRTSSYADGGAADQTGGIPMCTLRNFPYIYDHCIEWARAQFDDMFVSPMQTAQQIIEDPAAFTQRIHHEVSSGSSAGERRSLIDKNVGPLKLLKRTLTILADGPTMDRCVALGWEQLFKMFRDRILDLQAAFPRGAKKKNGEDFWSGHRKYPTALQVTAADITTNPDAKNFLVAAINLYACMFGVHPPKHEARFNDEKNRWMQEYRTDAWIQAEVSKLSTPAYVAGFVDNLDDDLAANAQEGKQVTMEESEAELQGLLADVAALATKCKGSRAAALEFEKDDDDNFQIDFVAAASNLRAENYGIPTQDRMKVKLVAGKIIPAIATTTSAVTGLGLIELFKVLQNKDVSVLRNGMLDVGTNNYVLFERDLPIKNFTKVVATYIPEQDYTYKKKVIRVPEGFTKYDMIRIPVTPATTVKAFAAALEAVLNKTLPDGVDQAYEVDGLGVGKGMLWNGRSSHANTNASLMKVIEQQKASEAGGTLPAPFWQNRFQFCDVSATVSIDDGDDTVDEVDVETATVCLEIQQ
As to the kind of experiment: Leishmania donovani Ubiquitin Activating Enzyme (LdE1). The experiment is classed as functional. To be noted: 30 µM.

Experiment [3] deals with AMP-activated protein kinase, AMPK (Homo sapiens) (UniProt P54646+O43741+P54619+Q9UGJ0+Q9Y478+Q13131+Q9UGI9). The experiment can be described thus: AMP-dependent Kinase enzyme assay. An in vitro enzyme assay that detects ADP turnover that is directly proportional to AMPK activity. This uses naive AMPK that is activated during the assay with MK-8722. The experiment is classed as functional. To be noted: 30 µM.

Experiment [4] addresses Sialic acid-binding Ig-like lectin 9 (Homo sapiens) (UniProt Q9Y336). The experiment can be described thus: Hs-Siglec9 ALPHAscreen SOP 20170721. To be noted: 10 µM.
The subject of the next experiment is Trypanosoma cruzi. The experiment can be described thus: Trypanosoma cruzi phosphomannomutase and mannose-1-phosphate guanylyltransferase assay. The experiment is classed as functional. To be noted: 10 µM.
The target of experiment [5] is T2, Arginase-2, mitochondrial (Homo sapiens) (UniProt P78540).
T2 sequence (whole entry): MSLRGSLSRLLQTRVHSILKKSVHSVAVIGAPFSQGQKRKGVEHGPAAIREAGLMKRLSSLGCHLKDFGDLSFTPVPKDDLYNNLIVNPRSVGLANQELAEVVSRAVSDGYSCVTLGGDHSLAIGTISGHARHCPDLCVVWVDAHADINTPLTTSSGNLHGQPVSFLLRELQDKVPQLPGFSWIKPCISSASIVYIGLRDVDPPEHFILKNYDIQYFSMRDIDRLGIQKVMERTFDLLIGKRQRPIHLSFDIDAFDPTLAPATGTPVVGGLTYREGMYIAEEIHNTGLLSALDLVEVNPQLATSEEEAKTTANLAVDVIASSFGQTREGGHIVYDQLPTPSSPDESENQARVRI
The experiment can be described thus: in vitro enzyme assay to detect the production of urea directly proportional to the activity of Arginase II. Note: in the data most compounds retested in dose-response had high values. The experiment is classed as functional. The following applies: 33.3 µM.

The target in experiment [6] is T3, Proteasome subunit beta (Trypanosoma cruzi) (UniProt O96673).
T3 sequence (whole entry): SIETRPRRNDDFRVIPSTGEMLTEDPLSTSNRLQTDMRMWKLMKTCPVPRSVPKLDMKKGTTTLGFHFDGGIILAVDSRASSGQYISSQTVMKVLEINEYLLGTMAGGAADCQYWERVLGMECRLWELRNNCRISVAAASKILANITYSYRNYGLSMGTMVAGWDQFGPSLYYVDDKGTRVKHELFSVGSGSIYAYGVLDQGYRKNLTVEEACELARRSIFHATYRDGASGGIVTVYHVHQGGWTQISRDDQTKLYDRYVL
As to the kind of experiment: Trypanosoma cruzi proteasome chymotrypsin-like activity (TcProtChymo) assay. Note: in the data most compounds retested in dose-response had high values. It is filed as functional. The following applies: 9.37 µM.

The species entered for a further experiment is Homo sapiens. The experiment can be described thus: To identify inhibition of the IFN signalling (Jak-Stat) pathway via expression of an eGFP reporter gene under the control of an IFN-stimulated response element (ISRE) containing MxA promoter. It is filed as functional. To be noted: 30 µM.
Experiment [7] concerns the target T4, Tyrosyl-tRNA synthetase, putative (Trypanosoma cruzi (strain CL Brener)) (UniProt Q4DSP6).
T4 sequence (whole entry): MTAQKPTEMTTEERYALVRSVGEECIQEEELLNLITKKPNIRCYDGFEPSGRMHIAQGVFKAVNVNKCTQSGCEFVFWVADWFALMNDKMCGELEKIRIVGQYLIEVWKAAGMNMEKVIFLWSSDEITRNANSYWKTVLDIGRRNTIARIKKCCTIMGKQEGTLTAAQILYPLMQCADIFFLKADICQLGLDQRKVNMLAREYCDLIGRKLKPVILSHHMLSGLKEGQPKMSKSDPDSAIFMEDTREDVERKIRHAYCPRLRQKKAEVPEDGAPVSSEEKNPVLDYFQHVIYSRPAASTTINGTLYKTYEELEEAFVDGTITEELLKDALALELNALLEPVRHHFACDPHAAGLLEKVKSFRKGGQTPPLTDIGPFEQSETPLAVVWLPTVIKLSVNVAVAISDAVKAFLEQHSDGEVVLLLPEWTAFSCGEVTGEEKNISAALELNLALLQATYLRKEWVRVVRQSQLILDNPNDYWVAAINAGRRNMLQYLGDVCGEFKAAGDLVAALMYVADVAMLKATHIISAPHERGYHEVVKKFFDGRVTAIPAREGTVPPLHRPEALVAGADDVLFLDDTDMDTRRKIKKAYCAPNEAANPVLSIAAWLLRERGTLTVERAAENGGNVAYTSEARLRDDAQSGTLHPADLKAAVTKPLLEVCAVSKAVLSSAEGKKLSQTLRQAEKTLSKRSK
The experiment can be described thus: Trypanosoma cruzi tyrosyl tRNA synthetase (TcYRS) _High Tyrosine SOP. Note: in the data most compounds retested in dose-response had high values. It is filed as functional. To be noted: 30 µM.

In experiment [8] the target is T4, Tyrosyl-tRNA synthetase, putative (Trypanosoma cruzi (strain CL Brener)). As to the kind of experiment: Trypanosoma cruzi tyrosyl tRNA synthetase (TcYRS) SOP. The experiment is classed as functional. The following applies: 30 µM.
The target in experiment [9] is Chromo domain-containing protein 1 (Saccharomyces cerevisiae (strain ATCC 204508 / S288c) (Baker's yeast)) (UniProt P32657). As to the kind of experiment: ScCHD-1 Enzyme Inhibition Assay. Note: in the data most compounds retested in dose-response had high values. The experiment is classed as functional. To be noted: 30 µM.
Chromo domain-containing protein 1 (Saccharomyces cerevisiae (strain ATCC 204508 / S288c) (Baker's yeast)), sequence (P32657 whole entry, the tested form may be a part): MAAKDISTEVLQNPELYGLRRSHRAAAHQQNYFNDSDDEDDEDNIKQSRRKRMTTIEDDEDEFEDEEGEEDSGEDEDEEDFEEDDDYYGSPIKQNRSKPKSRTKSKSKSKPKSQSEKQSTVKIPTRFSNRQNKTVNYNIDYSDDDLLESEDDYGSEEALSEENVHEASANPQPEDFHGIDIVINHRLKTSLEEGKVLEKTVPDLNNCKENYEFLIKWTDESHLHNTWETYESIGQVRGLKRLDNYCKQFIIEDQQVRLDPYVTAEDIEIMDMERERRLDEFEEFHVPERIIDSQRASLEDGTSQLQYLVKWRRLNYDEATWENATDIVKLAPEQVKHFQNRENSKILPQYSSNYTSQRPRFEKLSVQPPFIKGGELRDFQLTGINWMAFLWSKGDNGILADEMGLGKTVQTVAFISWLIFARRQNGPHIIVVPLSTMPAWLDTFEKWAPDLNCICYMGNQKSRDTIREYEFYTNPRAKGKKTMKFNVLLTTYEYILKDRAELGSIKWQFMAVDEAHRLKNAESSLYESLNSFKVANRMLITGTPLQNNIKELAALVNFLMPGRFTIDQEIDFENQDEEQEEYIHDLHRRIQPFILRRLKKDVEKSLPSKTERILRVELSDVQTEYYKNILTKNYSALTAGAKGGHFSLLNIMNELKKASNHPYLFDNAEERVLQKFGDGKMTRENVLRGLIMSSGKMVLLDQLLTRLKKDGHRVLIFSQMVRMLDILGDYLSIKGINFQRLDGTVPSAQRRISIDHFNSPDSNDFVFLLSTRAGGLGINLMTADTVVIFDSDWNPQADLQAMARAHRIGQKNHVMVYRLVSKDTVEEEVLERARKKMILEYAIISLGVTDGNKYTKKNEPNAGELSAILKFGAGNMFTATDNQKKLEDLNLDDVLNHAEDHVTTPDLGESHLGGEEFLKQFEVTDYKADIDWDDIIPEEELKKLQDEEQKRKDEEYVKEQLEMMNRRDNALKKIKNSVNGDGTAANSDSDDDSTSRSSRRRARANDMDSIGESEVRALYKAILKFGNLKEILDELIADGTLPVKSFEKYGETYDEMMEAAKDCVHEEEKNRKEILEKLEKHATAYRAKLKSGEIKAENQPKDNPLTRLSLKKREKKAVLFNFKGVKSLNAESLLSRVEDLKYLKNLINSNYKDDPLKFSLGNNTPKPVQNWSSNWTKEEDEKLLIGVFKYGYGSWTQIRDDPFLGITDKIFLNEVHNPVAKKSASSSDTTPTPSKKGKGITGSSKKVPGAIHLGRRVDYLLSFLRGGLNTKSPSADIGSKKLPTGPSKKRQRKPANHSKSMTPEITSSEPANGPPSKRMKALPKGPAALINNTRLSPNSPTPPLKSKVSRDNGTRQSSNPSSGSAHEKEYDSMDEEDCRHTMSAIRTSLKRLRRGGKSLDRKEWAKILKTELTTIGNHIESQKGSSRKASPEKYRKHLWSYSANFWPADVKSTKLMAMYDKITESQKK

SMILES strings stand for the structures. For some of these results: Entries with a potency or affinity are not part of this list.

Protein translocase subunit SecA (Escherichia coli (strain K12)), sequence (P10408 whole entry): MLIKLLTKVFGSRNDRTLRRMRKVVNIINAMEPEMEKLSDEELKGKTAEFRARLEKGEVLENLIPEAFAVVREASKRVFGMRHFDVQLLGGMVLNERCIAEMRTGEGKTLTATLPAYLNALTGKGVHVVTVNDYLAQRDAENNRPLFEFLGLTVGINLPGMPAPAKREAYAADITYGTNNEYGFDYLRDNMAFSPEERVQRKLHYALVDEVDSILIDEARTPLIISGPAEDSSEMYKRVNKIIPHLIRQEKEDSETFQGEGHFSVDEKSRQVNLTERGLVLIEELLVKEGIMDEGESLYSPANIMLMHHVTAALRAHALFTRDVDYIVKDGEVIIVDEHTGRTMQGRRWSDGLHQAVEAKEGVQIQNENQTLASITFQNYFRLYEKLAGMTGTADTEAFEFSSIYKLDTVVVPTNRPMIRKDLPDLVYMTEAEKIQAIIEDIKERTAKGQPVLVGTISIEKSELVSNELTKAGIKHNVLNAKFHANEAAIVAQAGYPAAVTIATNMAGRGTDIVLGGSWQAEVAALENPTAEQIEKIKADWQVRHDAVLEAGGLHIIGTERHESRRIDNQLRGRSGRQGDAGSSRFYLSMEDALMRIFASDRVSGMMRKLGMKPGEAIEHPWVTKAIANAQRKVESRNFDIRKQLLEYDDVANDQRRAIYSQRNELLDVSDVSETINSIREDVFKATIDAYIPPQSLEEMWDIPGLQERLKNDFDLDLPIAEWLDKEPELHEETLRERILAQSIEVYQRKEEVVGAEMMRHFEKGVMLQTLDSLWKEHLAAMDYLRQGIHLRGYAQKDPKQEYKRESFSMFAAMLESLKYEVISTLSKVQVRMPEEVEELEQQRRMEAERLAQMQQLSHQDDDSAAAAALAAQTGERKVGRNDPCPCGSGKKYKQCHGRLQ
Sialic acid-binding Ig-like lectin 9 (Homo sapiens), sequence (Q9Y336 whole entry): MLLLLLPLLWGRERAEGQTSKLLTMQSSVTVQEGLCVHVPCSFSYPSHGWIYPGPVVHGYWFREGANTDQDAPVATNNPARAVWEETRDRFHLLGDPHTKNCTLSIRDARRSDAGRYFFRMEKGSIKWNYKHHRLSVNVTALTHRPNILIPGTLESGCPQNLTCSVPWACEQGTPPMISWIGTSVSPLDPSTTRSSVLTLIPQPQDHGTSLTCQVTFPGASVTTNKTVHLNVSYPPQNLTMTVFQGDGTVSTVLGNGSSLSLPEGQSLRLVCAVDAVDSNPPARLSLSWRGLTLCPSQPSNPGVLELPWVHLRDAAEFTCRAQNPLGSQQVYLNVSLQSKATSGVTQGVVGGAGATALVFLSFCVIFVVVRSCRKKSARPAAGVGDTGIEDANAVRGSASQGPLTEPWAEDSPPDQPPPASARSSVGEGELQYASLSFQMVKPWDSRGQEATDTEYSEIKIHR

With `OC1(Cn2ccc3ncccc32)CCN(Cc2ccccn2)CC1`, the Percent Effect in experiment [1] is -3.91%; in experiment [2], 6.76%; in [3] it was 8.71%; in [4], -8.37%; with Trypanosoma cruzi it was -10.3%; in experiment [5] it was -5.34%. Moreover, the Percent Effect in experiment [6] was 13.7%; in the experiment filed under Homo sapiens, 34.1%; in experiment [7] it was -3.23%; in experiment [8], -9.09%; in [9], -14.5%.

`CCn1nnc2cc(C(=O)N3CCCC3Cn3cc(C)cn3)ccc21` (stereo unspecified): the Percent Effect in experiment [1] was -1.32%; in experiment [2], -5.06%; in experiment [3], -2.65%; in [4], 3.15%; with Trypanosoma cruzi, 3.31%; in experiment [5] it was 2.28%. For the same compound, the Percent Effect in [6] was determined as 0.737%; in the experiment filed under Homo sapiens, 9.94%; in experiment [7] it was 0.493%; in experiment [8], 1.27%; in experiment [9], 0.343%.

As to `COCCN1CCC(CNC(=O)C2(c3cc(C)cc(C)c3)CCC2)C1` (stereo unspecified), the Percent Effect was -8.07% in [1]; 0% in [2]; -6.3% in [3]; -4.59% in experiment [4]; -1.77% in the experiment with Trypanosoma cruzi; 2.88% in experiment [5]. The Percent Effect was -4.82% in experiment [6]; -6.37% in the experiment listed under Homo sapiens; 2.46% in [7]; 1.24% in experiment [8]; 2.35% in [9].

Regarding `COc1ccc(-c2noc(C(=O)NCCN3CCCCC3)n2)cc1OC`, the Percent Effect was -7.28% in [1]; 14.7% in experiment [2]; -14.8% in [3]; 5.74% in experiment [4]; 8.25% in the experiment with Trypanosoma cruzi; -18.8% in [5]. In addition, the Percent Effect in experiment [6] is 1.85%; in the experiment listed under Homo sapiens it was 6.7%; in [7], 3.17%; in experiment [8], -5.13%; in experiment [9], -13.9%.

`COc1ccc(CN2CCCCC2CNC(=O)OC(C)(C)C)cc1F` (stereo unspecified): the Percent Effect in experiment [1] was -3.55%; in experiment [2], 0%; in experiment [3] it was -2.98%; in experiment [4], 21.3%; in the experiment with Trypanosoma cruzi it was -1.86%; in experiment [5], -1.74%. In addition, the Percent Effect in experiment [6] was 0.0858%; in the experiment filed under Homo sapiens, -23.7%; in [7] it was -2.15%; in [8], 1.24%; in experiment [9], -2.09%.

As to `Cc1n[nH]c(C2CN(C(=O)c3cc(Cl)c[nH]3)CCO2)n1` (stereo unspecified), the Percent Effect in experiment [1] is -1.17%; in [2], 2.63%; in experiment [3], 11.8%; in experiment [4], -0.307%; in the experiment on Trypanosoma cruzi, -0.876%; in experiment [5], -3.55%. Moreover, the Percent Effect was 5.27% in experiment [6]; -2.14% in the experiment listed under Homo sapiens; 4.25% in [7]; 5.2% in experiment [8]; 0.543% in experiment [9].

Regarding `CCc1nnc2n1CCN(C(=O)c1ccc3nc(C)c(C)nc3c1)C2`, the Percent Effect was -3.88% in experiment [1]; 1.39% in experiment [2]; 140% in experiment [3]; 3.38% in [4]; 5.34% in the experiment on Trypanosoma cruzi; -1.32% in experiment [5]. The Percent Effect is 20.7% in experiment [6]; -6.8% in the experiment listed under Homo sapiens; 5.26% in experiment [7]; 15.4% in experiment [8]; -2.97% in [9].

As to `Cc1ccc(N2CCCC(NCc3cscn3)C2)nn1` (stereo unspecified), the Percent Effect is -1.67% in experiment [1]; 13.5% in experiment [2]; -43.1% in [3]; -1.8% in experiment [4]; -1.04% in the experiment on Trypanosoma cruzi; 18.4% in experiment [5]. The Percent Effect in experiment [6] is 11.3%; in the experiment filed under Homo sapiens, 3.87%; in experiment [7], 12.3%; in experiment [8], 23.5%; in [9], -5.79%.

Take `CC(C)OCc1ncn2c1CN(Cc1ccc(F)cc1)CCC2`: the Percent Effect in experiment [1] is -4.79%; in experiment [2], 8.11%; in experiment [3], 2.07%; in experiment [4], 2.94%; in the experiment on Trypanosoma cruzi, -4.79%; in experiment [5], -6.05%. In addition, the Percent Effect is 22% in experiment [6]; -10.1% in the experiment listed under Homo sapiens; 3.24% in [7]; 12.8% in experiment [8]; -0.808% in [9].

With `Cc1ccc(C(=O)N2CCC(Oc3ccc(F)cc3F)CC2)c(=O)[nH]1`, the Percent Effect in experiment [1] is -4.74%; in experiment [2], 5.26%; in experiment [3] it was 3.18%; in experiment [4], -2.22%; with Trypanosoma cruzi, -7.52%; in experiment [5], 1.53%. Moreover, the Percent Effect in experiment [6] was 8.69%; in the experiment listed under Homo sapiens it was 43.4%; in experiment [7], 0.49%; in experiment [8] it was 4.88%; in [9], -4.43%.

As for `CCOc1nnc(CN(C)C2CCCN(c3cccnn3)C2)s1` (stereo unspecified), the Percent Effect was -2.38% in [1]; 10.5% in experiment [2]; -2.62% in experiment [3]; -6.38% in experiment [4]; 7.5% in the experiment with Trypanosoma cruzi; -11.8% in experiment [5]. For the same compound, the Percent Effect in [6] is 17.9%; in the experiment filed under Homo sapiens it was -12.4%; in experiment [7] it was 7.45%; in [8], 18.2%; in experiment [9], -4.02%.

The values above are taken from ChEMBL document CHEMBL3988442, “University of Dundee, Small-Polar-MMV Screening Library” (2021).
